From PubChem
Mtb hypoxia rep – reduces hypoxia-regulated biosensor signal in M. tuberculosis; M. tuberculosis hypoxia-regulated fluorescent reporter, fluorescence; fluorescence inhibition, % (test concentration not listed); 0.1% of 300,000 active; AID 1159583; in the data active means fluorescence inhibition mostly above about 23%, no sharp cut-off; inactive means mostly below about 17%
GDH-TPI counter-1 – inhibits GDH-TPI coupling enzymes, artifact for Mtb FBA screen | inhibition, % at 4.8 µM | GDH-TPI coupled enzyme counterscreen, NADH absorbance | 1.2% of 360,000 active; in the data active means inhibition above about 30%
Mtb BioA inh – blocks M. tuberculosis BioA enzyme activity. inhibition, % at 9.99 µM. purified M. tuberculosis BioA enzyme, plate reader. 0.096% of 360,000 active; in the data active means inhibition above about 40%
FadD28 FP inh – M. tuberculosis FadD28 bisubstrate binding inhibition. FadD28 bisubstrate probe binding, fluorescence polarization. 0.22% of 360,000 active. inhibition, % at 12.5 µM; in the data active means inhibition above about 8.5%, passing the limit was not always enough
Mtb FBA inh – inhibitors of M. tuberculosis fructose-bisphosphate aldolase. purified M. tuberculosis FBA, fluorescence read-out. AID 588726. inhibition, % at 1 µM. 2.3% of 360,000 active. P9WQA3
Target sequence (P9WQA3 whole entry, looked up): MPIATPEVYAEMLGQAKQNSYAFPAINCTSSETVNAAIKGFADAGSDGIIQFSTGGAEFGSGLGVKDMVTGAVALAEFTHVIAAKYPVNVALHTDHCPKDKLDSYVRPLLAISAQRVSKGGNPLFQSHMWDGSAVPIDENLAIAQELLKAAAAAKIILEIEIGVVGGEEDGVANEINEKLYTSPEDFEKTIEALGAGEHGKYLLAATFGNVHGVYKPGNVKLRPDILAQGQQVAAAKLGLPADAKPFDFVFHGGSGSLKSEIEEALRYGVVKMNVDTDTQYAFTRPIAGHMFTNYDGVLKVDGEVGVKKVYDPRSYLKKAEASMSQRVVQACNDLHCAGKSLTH
Mtb FBA confirm – Mtb FBA inhibition, confirmed | purified M. tuberculosis FBA, fluorescence read-out | 78% of 5,600 active | AID 651616 | shares compounds with Mtb FBA inh | inhibition, % at 1 µM
GDH-TPI counter-2 – inhibits GDH-TPI coupling enzymes, flagging Mtb FBA hits; inhibition, % at 1 µM; 81% of 5,600 active; AID 652141; GDH-TPI coupled enzyme counterscreen, fluorescence; shares compounds with Mtb FBA inh; in the data active means inhibition above about 10%
GDH-TPI dose – inhibits GDH-TPI coupling enzymes in dose response | IC50, µM | GDH-TPI coupled enzyme assay, fluorescence, artifact counterscreen | 79% of 170 active | shares compounds with Mtb FBA inh; call rule not given here
Numbers stand for hits; - = inactive; . = no result given; + = active, no number. A selection: hits, their analogues and other compounds. The true share with any hit is near 2.9%. Unless noted, no stated cut-off is given here; in the data, active means inhibition above about 27%; inactive means the rest.

SMILES	Mtb hypoxia rep	GDH-TPI counter-1	Mtb BioA inh	FadD28 FP inh	Mtb FBA inh	Mtb FBA confirm	GDH-TPI counter-2	others
C/C(=N\NC(=O)c1ccco1)c1ccc(C(=O)O)s1	.	-	-	-	-	.	.
Cn1ccc2c(-c3ccc(C(F)(F)F)cc3)cc3c(c21)C1CCC3O1 (stereo not given)	.	.	-	-	93	98	69
C=CCNC(=O)C1CCN(c2cc(C)nc(-c3ccccc3)n2)CC1	-	-	.	-	-	.	.
COc1ccc2c(CC(=O)O)cc(=O)oc2c1	-	-	-	-	66.4	+	+
CO[C@@H]1CN(C)C(=O)c2ccc(NC(C)=O)cc2OC[C@H](C)N(CCC(F)(F)F)C[C@@H]1C	.	.	-	.	.	.	.
CCCN(CC(=O)Nc1ccccc1C)C(=O)c1ccc(-c2ccc(C(C)=O)cc2)o1	-	31	-	-	73	-	-
O=C(COc1ccc(S(=O)(=O)NC2CCCCC2)cc1)NCc1ccccn1	-	-	-	-	-	.	.
CCOC(=O)Nc1cc2c(C)cc(=O)oc2cc1C	-	-	.	-	28.4	53.6	42.0
ON=Cc1nc2cc(Cl)ccc2o1	-	.	.	.	.	.	.
CCOc1ccc2oc(C(=O)N3CCCN(C)CC3)c(C)c2c1	-	-	-	-	-	.	.
C[C@@H]1CN([C@@H](C)CO)C(=O)Cc2cc(NC(=O)CCCCCC(=O)Nc3ccccc3N)ccc2O[C@H]1CN(C)C(=O)NC1CCCCC1	.	.	-	.	.	.	.
CCc1c(C2(O)CCCCC2)[nH]c2cnccc12	-	-	-	-	78	+	170
O=C(O)c1cc2nccc(-c3ccco3)n2n1	-	36.4	-	-	32.1	122.2	98.0
Cc1ccc(N2NC(=O)/C(=C/c3ccc(-c4ccc(Cl)c(C(=O)O)c4)o3)C2=O)cc1	-	-	-	-	-	.	.
CCc1cc2c(-c3ccccc3)cc(=O)oc2c(CN2CCOCC2)c1O	-	-	-	-	-	.	.
CC(=NNC(=O)COc1ccccc1-c1ccccc1)c1ccccn1	-	.	.	.	.	.	.
Cc1ccc(C)c(S(=O)(=O)Nc2ccccc2C(=O)Nc2ccc(S(=O)(=O)Nc3ncccn3)cc2)c1	-	-	-	-	106	+	+
CNC(=S)NN=Cc1ccc2c(c1)OCCO2	-	.	.	.	.	.	.
O=C(NN=Cc1cccc(O)c1)c1ccc(NC(=O)c2cccc([N+](=O)[O-])c2)cc1	-	.	.	.	.	.	.
CC(C)=CCC/C(C)=C/CC/C(C)=C/COc1ccc2ccc(=O)oc2c1	.	-	-	-	30	-	-
COCCNC(=O)CCc1c(C)nc2c(c(C)nn2-c2ccc(C)c(C)c2)c1C	-	-	-	-	42.6	73.7	56.3
COc1ccc(Cl)cc1C(=O)NN=C1CCCC1	-	-	.	-	-	.	.
CC1=C(C(=O)Nc2ccccn2)C(c2cn(C)nc2C)C2=C(CCCC2=O)N1 (stereo not given)	-	-	.	-	37	+	171
O=C1CCCN1CCCNc1nc2c(S(=O)(=O)c3ccccc3)nnn2c2ccc(Cl)cc12	-	-	-	-	41	-	-
CC1=CC(C/C(C)=C/COc2ccc3ccc(=O)oc3c2)OC1=O (stereo not given)	.	-	-	-	48	54	44
SMILES	Mtb hypoxia rep	GDH-TPI counter-1	Mtb BioA inh	FadD28 FP inh	Mtb FBA inh	Mtb FBA confirm	GDH-TPI counter-2	others
CC(OC(=O)c1ccccc1NCCO)C(=O)NCC(=O)Nc1ccc(F)c(F)c1F (stereo not given)	-	-	-	-	90.7	127.8	97.1
CN(C)CCNc1oc(-c2cccc(Cl)c2)nc1C#N	-	-	-	-	56.9	-	11.1
C=CCNC(=O)C1CCN(c2nc(C)cc(-c3ccccc3)n2)CC1	-	-	-	-	33	-	-
O=C(NCC1CCCO1)C1c2ccccc2C(=O)N1C1CCCCCC1 (stereo not given)	-	-	-	-	41	112	97
Cc1nn(-c2ccccn2)c2nc(-c3cccs3)cc(C(=O)NCc3ccco3)c12	-	-	.	-	48	59	61
CCCNC(=O)N(C)C[C@H]1Oc2cc(C#CC3CC3)ccc2S(=O)(=O)N([C@@H](C)CO)C[C@@H]1C	.	.	-	.	.	.	.
CCOc1ccc(NC(=S)Nc2cccc3ccccc23)cc1	-	-	-	-	58	82	73
COc1ccccc1-c1coc2c(CN3C(C)CCCC3C)c(O)ccc2c1=O (stereo not given)	-	-	-	-	-	.	.
Cc1cc(=O)oc2cc(OC(C(=O)O)c3ccccc3)ccc12 (stereo not given)	-	-	-	.	-	.	.
CCOC(=O)C1CCCN(C(=O)c2cc3cc4ccc(OC)cc4nc3o2)C1 (stereo not given)	-	-	-	-	92	55	32
O=C(C[C@@H]1C[C@H]2c3cc(NC(=O)C4CCC4)ccc3O[C@H]2[C@H](CO)O1)NCc1ccncc1	.	.	-	.	.	.	.
Cc1c(C)c2ccc(OCC(=O)NCCN3CCOCC3)c(C)c2oc1=O	-	-	-	-	47	+	+
CCc1cc(=O)oc2cc(C)cc(OCC(=O)NCCN3CCOCC3)c12	-	-	-	-	61	52	66
CCN(C(=O)COC(=O)c1cc(-c2ccc(C)o2)nc2ccccc12)C1CCS(=O)(=O)C1 (stereo not given)	-	-	.	-	-	.	.
c1cncc(-c2nnc(-c3cccs3)o2)c1	-	-	.	-	51	70	47
COc1cc(OC)c(OC)cc1C=NNc1ncnc2c1[nH]c1ccccc12	-	.	.	.	.	.	.
COc1ccc(-c2cc3c(=O)n(CC(=O)NCc4cccnc4)nc(C)n3n2)cc1	-	-	-	-	28.4	-	10.8
CC(=O)c1ccc2c(c1)c(C#N)c1ccccc1[n+]2[O-]	42	-	-	-	94	-	-
CN(C)c1ccc(C=NNC(=O)c2ccc(Cl)cc2)cc1	-	.	.	.	.	.	.
C[C@H]1CN([C@@H](C)CO)C(=O)c2ccccc2-c2ccccc2CO[C@H]1CN(C)Cc1ccc2c(c1)OCO2	.	.	-	.	.	.	.
COC(=O)C[C@H]1CC[C@@H]2[C@H](COc3ccc(NC(=O)C4CC4)cc3C(=O)N2C)O1	.	.	-	.	.	.	.
CC1Cc2cc(/C(O)=C3/C(=O)C(=O)N(CCCn4ccnc4)C3c3ccc([N+](=O)[O-])cc3)ccc2O1 (stereo not given)	.	-	-	-	-	.	.
CC(=NNS(=O)(=O)c1ccc(Br)cc1)c1ccc2c(c1)OCO2	-	.	.	.	.	.	.
CCCC(=O)Nc1c(-c2ccccc2OC)c(=O)c2ccccc2n1C	-	-	-	-	-	.	.
O=C(C=NO)Nc1cccnc1	-	.	.	.	.	.	.
SMILES	Mtb hypoxia rep	GDH-TPI counter-1	Mtb BioA inh	FadD28 FP inh	Mtb FBA inh	Mtb FBA confirm	GDH-TPI counter-2	others
O=C(O)CCNc1ccc(NCCC(=O)O)c2c1C(=O)c1ccccc1C2=O	.	-	.	10	90	-	-
Cc1ccc(-n2c(-c3ccco3)nc3nc4ccccc4nc32)cc1	-	-	.	-	-	.	.
Cc1ccc(-c2nc(S(=O)(=O)c3ccc(C)cc3)c(SCC(N)=O)o2)cc1	-	-	-	-	-	.	.
Cc1cc2nc(N=C(N)NC(=O)N3c4ccccc4Sc4ccccc43)nc(C)c2cc1C	-	.	.	.	.	.	.
COc1ccc(NC(=O)Nc2ccc3c(c2)C(=O)N([C@@H](C)CO)C[C@H](C)[C@@H](CN(C)S(=O)(=O)c2c(C)noc2C)OCCCC[C@H](C)O3)cc1	.	.	-	.	.	.	.
CC(=O)Nc1ccc2c(O)cc(S(=O)(=O)O)cc2c1	-	-	-	-	-	.	.
COc1ccc(Nc2c(-c3ccc(C)cc3)nc3cnccn23)cc1	-	-	.	-	-	.	.
Cc1cc(C)c2oc(-c3cccc(N)c3)nc2c1	-	-	-	-	52	-	-	GDH-TPI dose=0.88
